From PubChem BioAssay (NCATS) come the findings set out here.

Structures are written as SMILES. Results filed as inconclusive are left out. A number with no mark means an inactive call. The source made the active and inactive calls. The call rests on the fitted dose curve; in most records, active means well fitted cell-killing curve with a large enough effect; inconclusive means small, poorly fitted or top-dose-only effect, or effect the other way; inactive means flat fitted curve, though single readings scatter.

Assay in all cases: Primary qHTS to identify gynecologic anti-cancer compounds using libraries of approved drugs and bioactive compounds (AID 1345084); further: nearly all actives have a fitted effect of over 55% in size
For assay [1], the system named is C33A. The settings on record: Gynecologic cancer cell panel viability, ATPlite luminescence, 48 h; series mostly up to 57.5 µM. The gist of the method:
(§1)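 Cell viability after 48 h drug treatment, ATPlite luminescence readout; five doses.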

In assay [2] the test system is Es-2. As to conditions: Gynecologic cancer cell panel viability, ATPlite luminescence, 48 h; series mostly up to 57.5 µM. The gist of the method: as §1
The subject of assay [3] is HeLa. As to conditions: Gynecologic cancer cell panel viability, ATPlite luminescence, 48 h; series mostly up to 57.5 µM. The gist of the method:
as §1

In assay [4] the test system is Hek293T. The settings on record: Gynecologic cancer cell panel viability, ATPlite luminescence, 48 h, control line for the selectivity index; series mostly up to 57.5 µM. The gist of the method: as §1
For orientation: Cellular ATP, detected with luciferase, serves as a proxy for viable cell number.

Assay [5] relates to JEG-3. The settings on record: Gynecologic cancer cell panel viability, ATPlite luminescence, 48 h; series mostly up to 57.5 µM. The procedure, abridged: as §1
Assay [6] concerns CASKI. The settings on record: Gynecologic cancer cell panel viability, ATPlite luminescence, 48 h; series mostly up to 57.5 µM. The procedure, abridged: as §1
Assay [7] relates to CAOV3. The settings on record: Gynecologic cancer cell panel viability, ATPlite luminescence, 48 h; series mostly up to 57.5 µM. The procedure, abridged: as §1
On the % scale 0 is the no-effect control and ±100 the full control effect; potency means the concentration at half of the fitted maximal effect.

With `O=C(CN1C2=NCCN2c2ccccc21)c1ccc(-c2ccccc2)cc1`, the Potency entry in assay [1], in assay [2], in assay [3], in assay [4] and in assay [5] was “inactive” in each case.
Consider `Cc1cc(Nc2nc(-c3ccccc3)nc3ccccc23)n[nH]1`, for which the Potency entry in assay [1] and in assay [2] was “inactive” throughout.
For the molecule `CC(C)c1ccc(-c2cc(=O)c3ccccc3o2)cc1`, the results for the Potency in assay [1] and in assay [5] were 11.2 µM (active) and 8.91 µM (active), respectively. In assay [6], the Potency entry is “inactive”.
As to `C[C@@H]1O[C@@H](O[C@H]2[C@H](OC(=O)[C@]34CCC(C)(C)C[C@H]3C3=CCC5[C@@]6(C)C[C@H](O)[C@H](O[C@@H]7O[C@H](CO)[C@@H](O)[C@H](O)[C@H]7O)[C@](CO)(C(=O)O)C6CC[C@@]5(C)[C@]3(C)C[C@H]4O)OC[C@H](O)[C@@H]2O)[C@H](O)[C@H](O)[C@H]1O[C@@H]1OC[C@@H](O)[C@H](O[C@@H]2OC[C@](O)(CO)[C@H]2O)[C@H]1O` (stereo partly specified), the activity change, negative = cytotoxicity is -2.46% [at 6.55 µM] in assay [7] and -28.8% [at 6.55 µM] in assay [6]. In addition, the Potency in assay [2] is 2.82 µM (active).
Take `O=C(NCCCCN1CCN(c2cccc(Cl)c2Cl)CC1)c1cc2ccccc2s1`: the Potency result in assay [7], in assay [6], in assay [2], in assay [3] and in assay [4] was “inactive” in each case.
Turning to `O=S(=O)(c1ccc(Cl)cc1)N1CCN(c2ccnc3cc(Cl)ccc23)CC1`, the Potency result in assay [7], in assay [6], in assay [2], in assay [3], in assay [4] and in assay [5] was “inactive” in each case.
As for `C/C=C(\C)C(=O)OC1C(C)C2(O)C(C=C(CO)CC3(O)C(=O)C(C)=CC32)C2C(C)(C)C12OC(=O)C(C)C` (stereo unspecified), the Potency entry in assay [7], in assay [6], in assay [2], in assay [3] and in assay [4] was “inactive” each time.
Turning to `C=C1CC[C@@H]2[C@](C)(CO)[C@H](O)CC[C@@]2(C)[C@@H]1CC(=O)C1=CCOC1=O`, the Potency entry in assay [1] and in assay [4] was “inactive” in each case.
`CC(CCC1(O)OC2CC3C4CC=C5CC(O[C@@H]6O[C@H](CO)[C@@H](O[C@@H]7O[C@@H](C)[C@H](O)[C@@H](O)[C@H]7O)[C@H](O)[C@H]6O[C@@H]6O[C@@H](C)[C@H](O)[C@@H](O)[C@H]6O)CCC5(C)C4CCC3(C)C2C1C)CO[C@@H]1O[C@H](CO)[C@@H](O)[C@H](O)[C@H]1O` (stereo partly specified): the activity change, negative = cytotoxicity is -11% [at 11.6 µM] in assay [7]; 1.54% [at 11.6 µM] in assay [6]; 4.17% [at 11.6 µM] in assay [2]; -7.05% [at 11.6 µM] in assay [3]; 4.44% [at 11.6 µM] in assay [4]; 10.4% [at 11.6 µM] in assay [5].
On to `O=C(c1ccc(Cl)cc1)N1CCN(c2ccnc3cc(Cl)ccc23)CC1`, for which the Potency entry in assay [7], in assay [6], in assay [2], in assay [3], in assay [4] and in assay [5] was “inactive” in each case.
On to `O=C(COc1ccc(C(=O)c2ccccc2)cc1)NC1CCN(Cc2ccccc2)CC1`, for which the Potency entry in assay [7], in assay [6], in assay [2], in assay [3] and in assay [5] was “inactive” throughout.
`Cc1ccc(OC[C@H](O)[C@H](C)NC(C)C)c2c1CCC2`: the Potency entry in assay [7], in assay [6], in assay [2], in assay [3], in assay [4] and in assay [5] was “inactive” in each case.
Take `Cc1noc(C)c1-c1cc(O)cc(C(O)c2ccccc2)c1` (stereo unspecified): the Potency entry in assay [1], in assay [4] and in assay [5] was “inactive” each time.
On to `CCNC(=O)C#Cc1ccc2c(C(=Nc3ccc(CN(C)C)cc3)c3ccccc3)c(O)[nH]c2c1`, for which the Potency entry in assay [1], in assay [4] and in assay [5] was “inactive” throughout.
Take `O=C(NCCCc1ccccc1)c1cccc(-c2cc(O)c3ncccc3c2)c1`: the Potency entry in assay [7] and in assay [6] was “inactive” throughout.
In the case of `O=C(NO)c1cnc(N2CCN(S(=O)(=O)c3ccc4ccccc4c3)CC2)nc1`, the Potency entry in assay [7] was “inactive”.
Take `O=C(Nc1cccc([N+](=O)[O-])c1)c1cccc(S(=O)(=O)N2CCCCCC2)c1`: the Potency result in assay [7], in assay [6], in assay [2], in assay [3] and in assay [5] was “inactive” in each case.
Regarding `CC(C)CCNC(=O)c1ccc2c(c1)nc(Nc1n[nH]c3ccc(-c4ccccc4OC(F)(F)F)cc13)n2C1CCC(O)CC1` (stereo unspecified), the Potency result in assay [7], in assay [6], in assay [2], in assay [3], in assay [4] and in assay [5] was “inactive” in each case.
For the molecule `Cc1cc(-c2cnc(N)c3c(-c4ccc5scnc5c4)csc23)n(C)n1`, the Potency entry in assay [7], in assay [6], in assay [2], in assay [3], in assay [4] and in assay [5] was “inactive” in each case.
Take `C/C=C(/C)C(=O)OC1CC(C)(C)CC2C3=CCC4C5(C)CCC(O[C@@H]6O[C@H](C(=O)O)[C@@H](O)[C@H](O)[C@H]6O[C@@H]6O[C@H](CO)[C@H](O)[C@H](O[C@@H]7OC[C@H](O)[C@H](O)[C@H]7O[C@@H]7O[C@H](CO)[C@@H](O)[C@H](O)[C@H]7O)[C@H]6O)C(C)(C)C5CCC4(C)C3(C)C(O)C(O)C12CO` (stereo partly specified): the activity change, negative = cytotoxicity was -23.4% [at 6.55 µM] in assay [7]; -3.66% [at 6.55 µM] in assay [6]; -27.7% [at 6.55 µM] in assay [2]; -5.95% [at 6.55 µM] in assay [3]; -6.95% [at 6.55 µM] in assay [5].
With `CCNC(=O)c1noc(-c2cc(Cl)c(O)cc2O)c1-c1ccc(OC)cc1`, the Potency in assay [1] is 1.12 µM (active); in assay [4] it was 0.355 µM (active).
Take `CC(C)c1cc2c(N3CCN(C4=NCC(C)(C)S4)CC3)ncnc2s1`: the Potency result in assay [7], in assay [6], in assay [2], in assay [3] and in assay [5] was “inactive” in each case.
Turning to `Cc1nc(C#Cc2ccnc(Cl)c2)c(C)n1-c1ccc(F)cc1`, the Potency entry in assay [7], in assay [6], in assay [2], in assay [3] and in assay [5] was “inactive” in each case.
In the case of `COc1cccc(-c2cn(-c3ccc(CCN4CCC(O)CC4)cc3)c3ncnc(N)c23)c1`, in assay [7], the Potency is 14.1 µM (active).
As for `CC(C)n1cnc2c(-c3cnc(N)nc3)nc(N3CCOCC3)nc21`, the Potency entry in assay [1] and in assay [5] was “inactive” each time. The Potency in assay [4] was 1.12 µM (active).
In the case of `COc1cc(N2CCC(N)CC2)ccc1Nc1ncc(Cl)c(-c2c[nH]c3ccccc23)n1`, the Potency was 22.4 µM (active) in assay [7], 28.2 µM (active) in assay [6] and 3.98 µM (active) in assay [3]. In addition, the Potency entry in assay [2] and in assay [5] was “inactive” throughout.
